# Test results taken from PubChem BioAssay AID1159580 (chemical genetic matrix, 2015).
# The campaign covered roughly 5,500 compounds. About 2,000 (36%) were called active. Another 18% or so got no clear call; they are omitted. This is one part of the list. Unmarked numbers belong to inactive results. Rule as the data show it: active = normalized growth mostly below about 0.91 (no sharp cut-off); inconclusive = no clear call, values can overlap the other calls; inactive = mostly above about 0.92.
# Assay: chemical genetic growth profiling, strain panel (AID 1159580);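 also: tested at 20 µM; growth read once vehicle control cultures reached saturation at 30 °C; 1 = growth at the plate median or of vehicle wells; lower values mean less growth of the strain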
# Conditions: growth OD
structure (smiles),measurement,setting,value
COC(=O)c1c(C)c2c(c(C)c1OC)OC(=O)c1c(C)c(Cl)c(OC)c(Cl)c1O2,normalized growth,"S. cerevisiae deletion strains, locus YBR021W, strain FUR4, stronger effect = lower value",0.99
same,normalized growth,"S. cerevisiae deletion strains, locus YBR229C, strain ROT2, stronger effect = lower value",1.01
same,normalized growth,"S. cerevisiae deletion strains, locus YCL029C, strain bik1, stronger effect = lower value",1.02
same,normalized growth,"S. cerevisiae deletion strains, locus YDL035C, strain GPR1, stronger effect = lower value",1.03
same,normalized growth,"S. cerevisiae deletion strains, locus YDL074C, strain BRE1, stronger effect = lower value",1.04
same,normalized growth,"S. cerevisiae deletion strains, locus YDL101C, strain DUN1, stronger effect = lower value",1.02
same,normalized growth,"S. cerevisiae deletion strains, locus YDL134C, strain PPH21, stronger effect = lower value",1.01
same,normalized growth,"S. cerevisiae deletion strains, locus YDL185W, strain tfp1, stronger effect = lower value",1.01
same,normalized growth,"S. cerevisiae deletion strains, locus YDL192W, strain arf1, stronger effect = lower value",1.02
same,normalized growth,"S. cerevisiae deletion strains, locus YDR101C, strain arx1, stronger effect = lower value",1
same,normalized growth,"S. cerevisiae deletion strains, locus YDR150W, strain NUM1, stronger effect = lower value",1.02
same,normalized growth,"S. cerevisiae deletion strains, locus YDR162C, strain NBP2, stronger effect = lower value",1.03
same,normalized growth,"S. cerevisiae deletion strains, locus YDR318W, strain mcm21, stronger effect = lower value",1.02
same,normalized growth,"S. cerevisiae deletion strains, locus YDR388W, stronger effect = lower value",1.02
same,normalized growth,"S. cerevisiae deletion strains, locus YDR502C, strain sam2, stronger effect = lower value",1.03
same,normalized growth,"S. cerevisiae deletion strains, locus YEL061C, strain CIN8, stronger effect = lower value",1.01
same,normalized growth,"S. cerevisiae deletion strains, locus YER110C, stronger effect = lower value",1.02
same,normalized growth,"S. cerevisiae deletion strains, locus YER155C, strain BEM2, stronger effect = lower value",0.998
same,normalized growth,"S. cerevisiae deletion strains, locus YER167W, strain BCK2, stronger effect = lower value",1.03
same,normalized growth,"S. cerevisiae deletion strains, locus YGL078C, strain dbp3, stronger effect = lower value",1.01
same,normalized growth,"S. cerevisiae deletion strains, locus YGL086W, strain mad1, stronger effect = lower value",1.03
same,normalized growth,"S. cerevisiae deletion strains, locus YGL248W, strain PDE1, stronger effect = lower value",1.01
same,normalized growth,"S. cerevisiae deletion strains, locus YGR135W, strain pre9, stronger effect = lower value",1.03
same,normalized growth,"S. cerevisiae deletion strains, locus YGR229C, strain SMI1, stronger effect = lower value",1.06
same,normalized growth,"S. cerevisiae deletion strains, locus YGR252W, strain gcn5, stronger effect = lower value",1.01
same,normalized growth,"S. cerevisiae deletion strains, locus YHR030C, strain SLT2, stronger effect = lower value",1.02
same,normalized growth,"S. cerevisiae deletion strains, locus YHR079C, strain IRE1 (second series), stronger effect = lower value",1.01
same,normalized growth,"S. cerevisiae deletion strains, locus YHR094C, strain hxt1, stronger effect = lower value",1.02
same,normalized growth,"S. cerevisiae deletion strains, locus YHR129C, strain ARP1, stronger effect = lower value",1.01
same,normalized growth,"S. cerevisiae deletion strains, locus YHR200W, strain rpn10, stronger effect = lower value",1.02
same,normalized growth,"S. cerevisiae deletion strains, locus YIL066C, strain RNR3, stronger effect = lower value",1.04
same,normalized growth,"S. cerevisiae deletion strains, locus YIL073C, strain SPO22, stronger effect = lower value",1.09
same,normalized growth,"S. cerevisiae deletion strains, locus YIL125W, strain kgd1, stronger effect = lower value",1.01
same,normalized growth,"S. cerevisiae deletion strains, locus YIR030C, strain dcg1, stronger effect = lower value",1.01
same,normalized growth,"S. cerevisiae deletion strains, locus YJL095W, strain BCK1, stronger effect = lower value",1.04
same,normalized growth,"S. cerevisiae deletion strains, locus YJL134W, strain LCB3, stronger effect = lower value",1.01
same,normalized growth,"S. cerevisiae deletion strains, locus YJL168C, strain set2, stronger effect = lower value",1.02
same,normalized growth,"S. cerevisiae deletion strains, locus YJL187C, strain SWE1 (second series), stronger effect = lower value",1.03
same,normalized growth,"S. cerevisiae deletion strains, locus YJR043C, strain POL32, stronger effect = lower value",1.03
same,normalized growth,"S. cerevisiae deletion strains, locus YKL009W, strain mrt4, stronger effect = lower value",1.37 [resistant] (active)
same,normalized growth,"S. cerevisiae deletion strains, locus YKL068W, stronger effect = lower value",1.04
same,normalized growth,"S. cerevisiae deletion strains, locus YKL085W, strain MDH1 (second series), stronger effect = lower value",1.23 [resistant] (active)
same,normalized growth,"S. cerevisiae deletion strains, locus YKL085W, strain MDH1, stronger effect = lower value",1.23 [resistant] (active)
same,normalized growth,"S. cerevisiae deletion strains, locus YKR001C, strain vps1, stronger effect = lower value",1.01
same,normalized growth,"S. cerevisiae deletion strains, locus YLR039C, strain RIC1, stronger effect = lower value",1.06
same,normalized growth,"S. cerevisiae deletion strains, locus YLR058C, strain SHM2, stronger effect = lower value",1.02
same,normalized growth,"S. cerevisiae deletion strains, locus YLR102C, strain apc9, stronger effect = lower value",1.01
same,normalized growth,"S. cerevisiae deletion strains, locus YLR262C, strain YPT6, stronger effect = lower value",1.07
same,normalized growth,"S. cerevisiae deletion strains, locus YLR268W, strain sec22, stronger effect = lower value",1.02
same,normalized growth,"S. cerevisiae deletion strains, locus YLR330W, strain CHS5, stronger effect = lower value",1.02
same,normalized growth,"S. cerevisiae deletion strains, locus YLR342W, strain FKS1 (second series), stronger effect = lower value",1.05
same,normalized growth,"S. cerevisiae deletion strains, locus YLR371W, strain rom2, stronger effect = lower value",1.01
same,normalized growth,"S. cerevisiae deletion strains, locus YLR418C, strain cdc73, stronger effect = lower value",1.03
same,normalized growth,"S. cerevisiae deletion strains, locus YML016C, strain PPZ1, stronger effect = lower value",1.01
same,normalized growth,"S. cerevisiae deletion strains, locus YML032C, strain rad52, stronger effect = lower value",1.01
same,normalized growth,"S. cerevisiae deletion strains, locus YML124C, strain tub3, stronger effect = lower value",1.04
same,normalized growth,"S. cerevisiae deletion strains, locus YMR078C, strain ctf18, stronger effect = lower value",1.01
same,normalized growth,"S. cerevisiae deletion strains, locus YMR223W, strain ubp8, stronger effect = lower value",1.02
same,normalized growth,"S. cerevisiae deletion strains, locus YMR307W, strain GAS1, stronger effect = lower value",1.04
same,normalized growth,"S. cerevisiae deletion strains, locus YNL067W, strain RPL9B, stronger effect = lower value",1.02
same,normalized growth,"S. cerevisiae deletion strains, locus YNL128W, strain TEP1, stronger effect = lower value",1.04
same,normalized growth,"S. cerevisiae deletion strains, locus YNL233W, strain BNI4, stronger effect = lower value",1.02
same,normalized growth,"S. cerevisiae deletion strains, locus YNL250W, strain rad50, stronger effect = lower value",1.04
same,normalized growth,"S. cerevisiae deletion strains, locus YNL271C, strain bni1, stronger effect = lower value",1.02
same,normalized growth,"S. cerevisiae deletion strains, locus YNL298W, strain CLA4, stronger effect = lower value",1.02
same,normalized growth,"S. cerevisiae deletion strains, locus YNL307C, strain MCK1, stronger effect = lower value",1.01
same,normalized growth,"S. cerevisiae deletion strains, locus YNL322C, strain KRE1, stronger effect = lower value",1.02
same,normalized growth,"S. cerevisiae deletion strains, locus YNR052C, strain pop2, stronger effect = lower value",1.02
same,normalized growth,"S. cerevisiae deletion strains, locus YOL012C, strain htz1",0.795
same,normalized growth,"S. cerevisiae deletion strains, locus YOL147C, strain pex11, stronger effect = lower value",1.01
same,normalized growth,"S. cerevisiae deletion strains, locus YOR061W, strain CKA2, stronger effect = lower value",1.01
same,normalized growth,"S. cerevisiae deletion strains, locus YOR069W, strain VPS5, stronger effect = lower value",1.01
same,normalized growth,"S. cerevisiae deletion strains, locus YOR136W, strain idh2, stronger effect = lower value",1.02
same,normalized growth,"S. cerevisiae deletion strains, locus YOR144C, strain elg1, stronger effect = lower value",1.01
same,normalized growth,"S. cerevisiae deletion strains, locus YOR184W, strain ser1, stronger effect = lower value",1.02
same,normalized growth,"S. cerevisiae deletion strains, locus YOR316C, strain cot1, stronger effect = lower value",1.02
same,normalized growth,"S. cerevisiae deletion strains, locus YPL055C, strain LGE1, stronger effect = lower value",1.04
same,normalized growth,"S. cerevisiae deletion strains, locus YPR119W, strain clb2, stronger effect = lower value",1.01
same,normalized growth,"S. cerevisiae deletion strains, locus YPR141C, strain kar3, stronger effect = lower value",1.02
same,normalized growth,"S. cerevisiae deletion strains, locus YPR163C, strain tif3, stronger effect = lower value",1.01
same,normalized growth,"S. cerevisiae deletion strains, locus YPR167C, strain met16, stronger effect = lower value",1.02
same,normalized growth,"S. cerevisiae deletion strains, strain wtn01, stronger effect = lower value",1.01
same,normalized growth,"S. cerevisiae strains, strain wild type, stronger effect = lower value",1.02
